A selection: hits, their analogues and other compounds. The true share with any hit is near 7%.
GCN5L2 inh: blocks human GCN5L2 histone acetyltransferase; GCN5L2 HAT assay, ThioGlo1 CoA-SH fluorescence; Potency, µM (top dose mostly 58.9 µM), inactives show at the top dose activity change, negative = inhibition, actives largely listed as inhibitors; 0.21% of 390,000 active; further: potency means the concentration at half of the fitted maximal effect; on the % scale 0 is the no-effect control and ±100 the full control effect
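Titration-based screen in which CoA formation is detected via maleimide probe ThioGlo1 (50uM) turning fluorescent on thiol reaction; substrates H3(1-25) 75uM and acetyl-CoA 70uM, GCN5L2 20nM, 20 min incubation at room temperature.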
JMJD2A Tudor inh: blocks the human JMJD2A Tudor domain. O75164. Potency, µM (top dose mostly 114 µM), without a hit: at the top dose activity change, negative = inhibition, actives largely listed as inhibitors. 4.4% of 390,000 active. AlphaScreen JMJD2A-Tudor / H3K4me3 peptide binding. AID 504339; further: potency means the concentration at half of the fitted maximal effect; on the % scale 0 is the no-effect control and ±100 the full control effect; nearly all actives have a fitted effect of over 50% in size
PI5P4K alpha inh: PI5P4K alpha (human) kinase inhibition; P48426; PI5P4Kalpha enzyme, ADP-Glo luminescence, 60 min; hits give low values; max response, %; 1.2% of 330,000 active; active means max response of -50% or lower; inconclusive means between -30% and -50%; inactive means -30% or higher; further: value at the top dose of about 77 µM; on the % scale 0 is the no-effect control and ±100 the full control effect
Target sequence (P48426 whole entry, looked up): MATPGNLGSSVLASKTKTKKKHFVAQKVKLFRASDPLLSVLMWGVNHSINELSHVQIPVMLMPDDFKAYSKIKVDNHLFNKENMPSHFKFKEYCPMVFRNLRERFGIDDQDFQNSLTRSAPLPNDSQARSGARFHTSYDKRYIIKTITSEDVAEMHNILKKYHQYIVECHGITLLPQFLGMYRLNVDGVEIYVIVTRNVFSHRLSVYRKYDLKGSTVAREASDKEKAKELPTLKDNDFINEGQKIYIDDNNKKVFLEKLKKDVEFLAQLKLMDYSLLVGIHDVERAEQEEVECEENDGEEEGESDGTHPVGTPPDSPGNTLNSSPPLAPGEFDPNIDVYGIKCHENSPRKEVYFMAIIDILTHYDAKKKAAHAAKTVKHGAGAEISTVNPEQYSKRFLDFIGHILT
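Luminescence from ADP-Glo served as readout of PI5P4Kalpha activity in a qHTS format. Reaction: enzyme, substrate, compound, ATP at 5 microM final, 60 min at RT.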
HP1b binding inh: HP1-beta chromodomain-methylated histone interaction inhibition | 0.56% of 390,000 active | Potency, µM (highest dose often 114 µM), for the others: at the highest dose activity change, negative = inhibition, usual class: inhibitors | AlphaScreen HP1-beta / biotin-H3K9me3 peptide binding | P83916; further: potency means the concentration at half of the fitted maximal effect; nearly all actives have a fitted effect of over 70% in size
Target sequence (P83916 whole entry, looked up): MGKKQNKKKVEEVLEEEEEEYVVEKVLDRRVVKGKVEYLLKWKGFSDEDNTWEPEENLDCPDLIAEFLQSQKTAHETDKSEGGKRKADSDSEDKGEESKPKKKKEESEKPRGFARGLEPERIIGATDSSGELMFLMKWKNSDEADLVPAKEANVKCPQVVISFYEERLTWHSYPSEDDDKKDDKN
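Compound inhibition of the preformed complex between 50 nM HP1-beta and 50 nM biotinylated H3K9me3 peptide was read by AlphaScreen. Buffer was PBS pH 7.4 with 0.01% Tween-20. Incubations ran 30 min at room temperature, with 10 ug/mL donor/acceptor beads.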
BAZ2B inh: blocks human BAZ2B. AlphaScreen BAZ2B-H3K14Ac peptide displacement. Potency, µM (series often up to 114 µM), for the others: top-dose activity change, negative = inhibition, hits mostly inhibitors. 4.4% of 360,000 active. AID 504333; further: potency means the concentration at half of the fitted maximal effect; on the % scale 0 is the no-effect control and ±100 the full control effect; nearly all actives have a fitted effect of over 60% in size
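AlphaScreen luminescence quantifies BAZ2B engagement of H3K14Ac peptide; the protein and biotinylated peptide are both at 50 nM final, buffer PBS pH 7.4 with 0.01% Tween-20, all steps at room temperature.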
PLK1 PBD inh: blocks phosphopeptide binding to human PLK1 polo-box domain. P53350. Plk1 PBD binding of FITC phosphopeptide, fluorescence polarization. Potency, µM, inactives show max response, negative = inhibition, actives largely listed as inhibitors. 2.8% of 360,000 active. AID 720504; further: potency means the concentration at half of the fitted maximal effect; series mostly up to about 57 µM; on the % scale 0 is the no-effect control and ±100 the full control effect; nearly all actives have a fitted effect of over 65% in size
TbPYK inh: confirmation of Trypanosoma brucei pyruvate kinase inhibitors; shares compounds with PLK1 PBD inh; recombinant TbPYK, Kinase-Glo ATP luminescence; Potency, µM (doses to about 76.9 µM), without a hit: at the highest dose activity change, negative = inhibition, actives largely listed as inhibitors; 67% of 890 active; further: potency means the concentration at half of the fitted maximal effect; on the % scale 0 is the no-effect control and ±100 the full control effect; nearly all actives have a fitted effect of over 70% in size
TbPYK ADP-Glo: orthogonal confirmation of Trypanosoma brucei pyruvate kinase inhibitors | shares compounds with PLK1 PBD inh | recombinant TbPYK, ADP-Glo luminescence, 60 min | Potency, µM (top dose mostly 76.9 µM), without a hit: top-dose activity change, negative = inhibition, hits mostly inhibitors | 62% of 890 active | AID 720584; further: potency means the concentration at half of the fitted maximal effect; on the % scale 0 is the no-effect control and ±100 the full control effect; nearly all actives have a fitted effect of over 75% in size
Starred values were filed as active, the others as inactive; ? = inconclusive; . = not tested or not shown; [ ] = another dose, or the depositor's remark. Unless noted, the call rests on the fitted dose curve; in most records, active means well fitted curve in the direction sought with a large enough effect; inconclusive means small, poorly fitted or top-dose-only effect, or another doubt; inactive means no such curve, though single readings can be large; an effect the other way counts as inactive or inconclusive.

SMILES	GCN5L2 inh	JMJD2A Tudor inh	PI5P4K alpha inh	HP1b binding inh	BAZ2B inh	PLK1 PBD inh	TbPYK inh	TbPYK ADP-Glo
CC1CCCC(NC(=O)NC(=O)COC(=O)c2ccc(O)cc2O)C1C (centres undefined)	-3.7%	?	4.1	8.9%	-8.0%	-14.0%	.	.
CCCCC1CCC(C(=O)N2CC(=O)Nc3ccc(C)cc3C2c2ccc(F)cc2)CC1 (centres undefined)	-17.0%	-29.0%	.	47.8%	-3.5%	.	.	.
Cc1cc(C)nc(-n2ncc3c2CC(C)CC3=O)n1 (centres undefined)	1.0%	-9.0%	-3.5	25.9%	-8.0%	1.5%	.	.
COCCNC(=O)c1ccc(Cn2c(=S)[nH]c3cc4c(cc3c2=O)OCO4)cc1	-11.8%	28.2µM*	4.8	38.3%	-28.8%	-0.6%	1.41µM*	2µM*
COc1cccc(-c2cc(=O)c3cc(NC(=O)c4ccccc4)ccc3[nH]2)c1	-23.2%[88.6 µM]	-24.1%	-2.9	17.8%	-0.3%	-6.2%	.	.
Cc1nn(C)c2c1c(-c1ccccc1)cc(=O)n2Cc1ccccc1Cl	-12.5%	28.7%	.	46.2%	38.1%	.	.	.
COc1cccc(Nc2ccc(N3CCCCC3)cc2)c1OC	-4.8%	31.6µM*	.	31.6µM*	14.1µM*	.	?	?
COc1ccc(N2C(=O)/C(=C/c3cccs3)NC2=S)cc1	?	79.4µM*	?	?	?	2.67µM*	8.91µM*	12.6µM*
Cc1ccc([C@H]2C[C@H](n3cc(COC(=O)c4ccccc4)nn3)[C@@H](O)CN2C(=O)C2CCCCC2)cc1	.	.	4.9	.	.	-1.7%	.	.
OCc1ccccc1-c1nc(NCc2ccccc2)nc2ccsc12	.	.	?	.	.	?	?	?
COc1cccc(-c2n[nH]c3c2CCC3)c1	-4.7%	-14.7%	6.2	21.1%	-21.4%	-13.2%	.	.
O=C1CSC(=S)N1N=Cc1ccccc1O	.	17.8µM*	-84.8*	?	.	13.4µM*	12.6µM*	12.6µM*
Cc1ccccc1-c1nc(CS(=O)(=O)CC(=O)NCC(C)c2ccccc2)c(C)o1 (centres undefined)	-12.6%	-29.0%	.	2.8%	?	.	.	.
CC(C)c1ccc(NC(=O)C2CC(=O)Nc3nc4ccccc4n32)cc1 (centres undefined)	-0.6%	-8.1%[11.4 µM]	2.5	51.6%	-5.1%	-12.2%	.	.
O=C(c1ccc(S(=O)(=O)Cc2ccccc2F)c([N+](=O)[O-])c1)N1CCCCCC1	-3.4%	-20.6%	1.3	-8.3%	-24.6%	-1.8%	.	.
CC(C)(C)c1ccccc1NC(=O)Nc1nc(C(N)Cc2ccc(F)cc2)cs1 (centres undefined)	.	.	2.1	.	.	-2.4%	.	.
CCOc1ccccc1-n1c(C)cc(C=O)c1C	18.0%	-31.2%	0.2	-1.8%	-31.8%	-0.2%	.	.
O=C(N/N=C/c1ccccc1)c1[nH]ncc1Br	0.9%	-16.5%[11.4 µM]	-11.6	31.0%	.	-7.7%	-27.4%	0.7%
Cc1nnc(N=c2ssnc2Cl)o1	2.82µM*	44.7µM*	-100.7*	?	?	1.68µM*	4.47µM*	5.01µM*
COC(=O)c1sc(-c2ccccc2)cc1NC(=O)Nc1ccc(F)cc1	-14.7%	-12.1%	.	6.3%	4.6%	.	.	.
CN(C)c1oc(-c2ccccc2[N+](=O)[O-])nc1C#N	-12.9%	15.8µM*	-28.0	?	-38.0%	26.7µM*	1.78µM*	4.47µM*
CCCCNc1ccc(-c2nc(-c3ccccc3)no2)cc1[N+](=O)[O-]	-16.7%	-21.2%	.	23.2%	-21.5%	.	.	.
O=C(CSc1ccc2ccccc2c1)Nn1cnnc1	-1.9%	8.6%	2.1	34.4%	-3.1%	-7.9%	.	.
CN1CCN(S(=O)(=O)c2ccc(N3CCN(c4ccc(O)cc4)CC3)c([N+](=O)[O-])c2)CC1	4.0%	31.6µM*	-16.4	70.8µM*	?	-1.2%	11.2µM*	17.8µM*
CN(C)C(=S)N=Nc1[nH]c2ccccc2c1O	-2.7%	-24.8%	-9.0	8.5%	-35.1%	16.8µM*	5.62µM*	6.31µM*
SMILES	GCN5L2 inh	JMJD2A Tudor inh	PI5P4K alpha inh	HP1b binding inh	BAZ2B inh	PLK1 PBD inh	TbPYK inh	TbPYK ADP-Glo
Cc1cc(C2=NNC(=Nc3ccc(S(=O)(=O)N4CCOCC4)cc3)SC2)c(C)n1C	-13.4%	?	?	-22.1%	-28.1%	3.2%	17.8µM*	15.8µM*
CCn1c(C)nc2cc(C(=O)NNC(=O)c3ccc(C)cc3)ccc21	5.0%	3.8%	0.0	40.7%	8.8%	2.5%	?	?
COc1ccc(-c2nnc(SCCC(=O)O)n2-c2ccccc2)cc1	-2.7%	39.8µM*	.	40.7%	-13.8%	-2.3%	7.94µM*	5.01µM*
O=C1ON=C(c2ccccc2)/C1=C/c1ccc(-c2ccccc2[N+](=O)[O-])o1	20µM*	28.2µM*	-77.5*	50.1µM*	22.4µM*	0.947µM*	31.6µM*	?
O=S(=O)(Nc1cc(Sc2cccc3cccnc23)c(O)c2ccccc12)c1ccc(F)cc1	-12.6%	17.8µM*	-18.8	17.8µM*	?	1.5µM*	1.41µM*	2.24µM*
CCCc1nnc(SCC(=O)NC2CC2)n1CC	1.8%	-4.8%	1.8	31.2%[57 µM]	-15.3%	-19.9%	.	.
O=C(c1ccccc1)c1ccccc1N1C(=O)C=CC1=O	?	17.8µM*	?	11.2µM*	-27.6%	3.36µM*	3.98µM*	3.98µM*
O=C(CSc1ccc(-c2ccco2)nn1)c1ccc(F)cc1	-16.3%	44.7µM*	-68.6*	?	-33.7%	?	25.1µM*	31.6µM*
c1csc(-c2ccn[nH]2)c1	-6.9%	-3.6%	-5.0	32.8%	-2.8%	3.8%	.	.
Cc1ccc2c(c1)C(N1CCCC1=O)CC(c1ccco1)N2 (centres undefined)	-2.6%	21.2%[11.4 µM]	?	-10.5%	-38.0%	?	-11.1%	-5.8%
O=C(NCc1ccc(Cl)c(Cl)c1)c1cc(C2CCCCN2C(=O)c2ccccn2)on1 (centres undefined)	.	.	0.4	.	.	-5.0%	.	.
O=S(=O)(O)c1cc(O)c(N=Nc2ccc(O)cc2O)c2ccccc12	.	3.55µM*	-77.8*	?	.	?	11.2µM*	?
Cc1[nH]c(-c2ccc(F)cc2)cc1C(=O)N1CCN(c2ccc(Cl)cc2)CC1	-6.4%	?	5.0	-27.8%	?	3.3%	.	.
CCOC(=O)c1cnc2ccc(OCC)cc2c1NCc1cccnc1	-0.5%	8.2%	2.9	38.6%	5.2%	-3.1%	-3.2%	-3.4%
CC(=O)c1cccc(NC(=O)N2CCCC2C(=O)Nc2cccc(C)c2)c1 (centres undefined)	-1.1%	-3.4%	-1.0	26.8%	13.5%	-1.5%	.	.
CC(C)CN(C(=O)CN1CCN(c2ccc(O)cc2)CC1)c1c(N)n(CC(C)C)c(=O)[nH]c1=O	-1.3%	?	-12.0	50.1µM*	-6.0%	-10.5%	?	?
